High-throughput results as filed in PubChem BioAssay.
rTrxR1 inhibitor – qHTS Assay for Inhibitors of Mammalian Selenoprotein Thioredoxin Reductase 1 (TrxR1): qHTS. recombinant rTrxR1, NADPH fluorescence consumption, selenite substrate. 390,000 tested, 1% active. AID 588453, 2011. Potency, µM (series often up to 114 µM), for inactives: at the highest dose activity change, negative = inhibition, most hits filed as inhibitors; further: nearly all actives have a fitted effect of over 65% in size
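Rat TrxR1 (90 nM in the dispensed reagent) was pre-reduced with 400 uM NADPH for 5 min at room temperature, then incubated with compound for 15 min. After 400 uM selenite was added, NADPH fluorescence (Ex 340/Em 450 nm) was followed for 8 min.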
GLS inhibitor – qHTS for Inhibitors of Glutaminase (GLS); GLS enzymatic activity, qHTS titration; 410,000 tested, 0.21% active; Glutaminase kidney isoform, mitochondrial (Homo sapiens), O94925; Potency, µM (series often up to 45.5 µM), inactives show at the top dose activity change, negative = inhibition, hits mostly inhibitors
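hKGA in 45 mM KH2PO4 (pH 8.2), 0.02% Tween-20 with compound, then 1mM L-Glutamine (stock as added) plus glutamate oxidase/HRP/Amplex red coupling mix. Fluorescence read initially and after 30 min at RT; signal change reflects glutamate formation.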
TrxR1 substrate – qHTS Assay for Substrates of Mammalian Selenoprotein Thioredoxin Reductase 1 (TrxR1): qHTS; Thioredoxin reductase 1, cytoplasmic (Rattus norvegicus), O89049; Potency, µM (highest dose often 114 µM), inactives show at the highest dose activity change, negative = substrate turnover; AID 588456, 2011; 390,000 tested, 0.01% active; purified TrxR1 substrate turnover, NADPH consumption readout; further: nearly all actives have a fitted effect of over 50% in size
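Rat TrxR1, dispensed at 90 nM, was prereduced with 400 uM NADPH (final) for 5 min at ~22 deg C, then incubated with compound 15 min before 400 uM selenite. A first-read NADPH fluorescence drop versus no-compound background flagged substrates.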
Sfp inh – qHTS Assay for Inhibitors of Bacillus subtilis Sfp phosphopantetheinyl transferase (PPTase); 4'-phosphopantetheinyl transferase ffp (Bacillus subtilis), Q9F4F7; Biochemical Sfp PPTase activity, qHTS; Potency, µM, inactives show largest response in the series, negative = inhibition, usual class: inhibitors; 310,000 tested, 3.5% active; AID 1490, 2009;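 further: the enzyme is Sfp with the accession as filed and its product quenches rhodamine fluorescence; 0% = enzyme reaction without inhibitor and -100% = no enzyme wells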
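Sfp 15 nM + cpd, 15 min RT; start w/ rhodamine-CoA 5 uM, BHQ-2-YbbR 12.5 uM (final); 50 mM Hepes pH 7.6, 10 mM MgCl2, 0.01% NP-40, 0.01% BSA; read 525/598 nm at 0 and 30 min.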
KAT2A inh – qHTS Assay for Inhibitors of GCN5L2; Potency, µM (titrated, usually from 58.9 µM), for inactives: at the highest dose activity change, negative = inhibition, actives largely listed as inhibitors; GCN5L2 HAT assay, ThioGlo1 CoA-SH fluorescence; Histone acetyltransferase KAT2A (Homo sapiens), Q92830; 390,000 tested, 0.21% active
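GCN5L2 (20 nM) in 50mM HEPES pH 7.5, 0.1mM EDTA, 0.01% Tween-20 preincubated 15 min with compounds at room temperature. Reaction started with H3(1-25) 75uM, acetyl-CoA 70uM, ThioGlo1 50uM; CoA-thiol fluorescence (Ex340/Em540) read at 0 and 20 min.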
VDR inhibitor – Inhibitors of the vitamin D receptor (VDR): qHTS; Vitamin D3 receptor (Homo sapiens), P11473; VDR-SRC2-3 peptide fluorescence polarization, 2 h; Potency, µM, for inactives: max response, negative = inhibition, actives largely listed as inhibitors; 400,000 tested, 0.93% active; AID 504847, 2011
Target sequence (P11473 whole entry, looked up): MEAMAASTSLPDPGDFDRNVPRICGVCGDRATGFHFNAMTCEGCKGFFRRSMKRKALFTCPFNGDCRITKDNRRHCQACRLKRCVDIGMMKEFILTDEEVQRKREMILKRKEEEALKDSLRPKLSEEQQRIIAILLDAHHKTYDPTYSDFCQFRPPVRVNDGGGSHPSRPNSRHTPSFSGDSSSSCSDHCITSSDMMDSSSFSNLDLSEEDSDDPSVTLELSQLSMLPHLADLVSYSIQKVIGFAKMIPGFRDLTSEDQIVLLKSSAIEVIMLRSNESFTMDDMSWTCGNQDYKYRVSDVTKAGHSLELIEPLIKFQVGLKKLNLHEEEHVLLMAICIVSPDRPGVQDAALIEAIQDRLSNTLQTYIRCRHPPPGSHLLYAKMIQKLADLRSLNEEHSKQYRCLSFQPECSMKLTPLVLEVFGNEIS
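Compounds are added to VDR with labelled SRC2-3 coactivator peptide and held 2 h at room temperature. Inhibition of the VDR–peptide interaction is then read as a change in fluorescence polarization.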
* = called active by the depositor; u = inconclusive; x = not tested or not shown; [ ] = another dose, or the depositor's remark. This is a sample that favours compounds with a hit; in the whole collection about 3.8% have one here. The call rests on the fitted dose curve; in most records, active means well fitted curve in the direction sought with a large enough effect; inconclusive means small, poorly fitted or top-dose-only effect, or another doubt; inactive means no such curve, though single readings can be large; an effect the other way counts as inactive or inconclusive. Unless noted, on the % scale 0 is the no-effect control and ±100 the full control effect; potency means the concentration at half of the fitted maximal effect.

SMILES	rTrxR1 inhibitor	GLS inhibitor	TrxR1 substrate	Sfp inh	KAT2A inh	VDR inhibitor
COc1cc2cc(Oc3ccc4ccc(=O)oc4c3)c(=O)oc2cc1O[C@@H]1O[C@H](CO)[C@@H](O)[C@H](O)[C@H]1O	4%	18µM*	20%	x	-25%	-28%
CC(=O)C1=C(C)NC(SCC(N)=O)=C(C#N)C1C (stereo not drawn)	-31%	-1%	-10%	40µM*	-5%	u
Cc1ccccc1NC(=S)NC(=O)c1cncc(Br)c1	13µM*	14%	-11%	3%	2%	-28%
COc1ccccc1NC(=O)c1ccc(SCC(=O)NCc2ccccc2Cl)c([N+](=O)[O-])c1	-15%	-2%	-2%	-22%	-5%	-15%
Cc1cc(C)n(C(=O)c2cccc(S(=O)(=O)N3CCCCC3)c2)n1	8%	1%	-1%	-2%	1%	-3%
O=C1C(Cl)=C(N2CCCCCC2)C(=O)N1c1ccccc1Cl	23%	1%	1%	-16%	-4%	-7%
COc1ccc(CNC(=O)c2ccc3c(c2)N(C)C(=O)CS3=O)cc1 (stereo not drawn)	26%	-2%	1%	45µM*	1%	-18%
CCn1c(C)cc2c(c1=O)C(c1ccccc1Br)C(C#N)=C(N)O2 (stereo not drawn)	u	21%	12%	-2%	-8%	13%
CCOC(=O)c1c(NC(N)=O)sc(C)c1C	12%	-3%	7%	-13%	-4%	-14%
CN=C1NN=C(c2cc(C)n(-c3c(C)n(C)n(-c4ccccc4)c3=O)c2C)CS1	-11%	0%	1%	50µM*	0%	7%
Cc1nn(Cc2ccccc2)c(C)c1CCC(=O)O	0%[57.1 µM]	22%	7%[57.1 µM]	12%	-1%	-9%
COc1ccc2[nH]c(=O)c(CNc3ccccc3C)cc2c1	u	-23%	31%	22µM*	-4%	u
N#Cc1ccsc1NC(=O)CCc1ccccc1	21%[57.1 µM]	1%	7%[57.1 µM]	8%	-3%	-15%
CN(C)/C=C1\C(=O)ON=C1c1ccccc1	21%[57.1 µM]	0%	7%[57.1 µM]	10%	-4%	-18%
CC(C)CC(=O)N1CCN(Cc2ccccc2[N+](=O)[O-])CC1	23%[57.1 µM]	2%	4%[57.1 µM]	56µM*	1%	-18%
CC1=C(CC[C@@H](C)CO)OC2CC3C4CCC5CC(O)CCC5(C)C4CC(=O)C3(C)C12 (stereo partly drawn)	11%	7%	5%	x	x	3%
CCCCOC(=O)c1ccc(NC(=S)NC(=O)c2c(Cl)cnn2CC)cc1	-11%	11%	-5%	45µM*	-8%	2%
C=CC(=O)c1ccc(CCCCCC)cc1	13µM*	x	17%[57.1 µM]	u	-19%	40µM*
O=C(Nc1ccc(OCC(F)(F)C(F)F)c(C(F)(F)F)c1)c1ccc(Cl)cc1	8%	-18%	-13%	x	x	4%
N#CC1=C(N)NC(=S)C(C(N)=O)C1c1ccccc1F (stereo not drawn)	u	2%	0%	0.71µM*	-24%	4.5µM*
O=c1cc(C(F)(F)F)[nH]c(=S)n1-c1ccccc1	u	26%	10%[57.1 µM]	35µM*	18%	-28%
CCCCn1c(=O)[nH]c2nc3cc(N)ccc3nc2c1=O	u	21%	-4%[57.1 µM]	56µM*	-19%	u
Cc1ccc(N(CCC(=O)NC(C)(C)C)S(=O)(=O)c2ccc(C)cc2)cc1	10%[57.1 µM]	-2%	2%[57.1 µM]	-1%	-2%	-7%
Cc1ccccc1-n1c(-c2ccoc2C)n[nH]c1=S	-22%	13%	9%	-13%	2%	-10%
CCCOc1ccc(C(=O)CCN2CCCCC2)cc1	u	21%	8%	-26%	-3%	40µM*
SMILES	rTrxR1 inhibitor	GLS inhibitor	TrxR1 substrate	Sfp inh	KAT2A inh	VDR inhibitor
COC(=O)C1CCN(C(=O)c2cc(-c3ccco3)nc3ccccc23)CC1	15%	u	390%	x	8.9µM*	-12%
CCCCCCNCc1ccc(Br)cc1	17%[11.4 µM]	-4%	8%[11.4 µM]	4%	1%	9%
NNC(=O)c1[nH]c2ccc([N+](=O)[O-])cc2c1-c1ccccc1	4%[57.1 µM]	-4%	-10%	-2%	-5%	79µM*
CC1=CC(C)(C)Nc2ccc(C)cc21	19%	1%	36%	45µM*	2%	15%
CCOc1ccc(C(=O)CC(Sc2ccc(C)cc2)C(=O)O)cc1 (stereo not drawn)	22%[57.1 µM]	15%	-10%[57.1 µM]	35µM*	10%	u
Cc1ccc(/C=C2\SC(N3CCCC3)=NC2=O)cc1	x	x	x	14%	1%	x
Cc1onc(-c2c(Cl)cccc2Cl)c1C(=O)c1c[nH]c(C(=O)NCCCN2CCOCC2)c1	-3%	10%	-2%	11%	-2%	-8%
O=C(CCCCCn1c(=O)[nH]c2ccccc2c1=O)NCc1ccc(Cl)cc1	10%[57.1 µM]	u	0%[57.1 µM]	x	-1%	7%
Cc1ccc(-c2csc(NC(=O)CSc3nc4ccccc4c(=O)n3CCCN(C)C)n2)cc1	10%[57.1 µM]	6%	1%[57.1 µM]	56µM*	-3%	-15%
NC(=O)COc1cccc(/C=N/NC(=O)c2ccc(-n3cccc3)cc2)c1	22%	-5%	3%	-5%	-3%	-11%
O=C1NC(=S)S/C1=C\c1ccc(SCc2ccccc2)o1	25µM*	u	0%	u	-6%	u
CCNc1ccc(Br)cc(C(=O)/C=C/c2ccc3c(c2)OCO3)c1=O	7.9µM*	-7%	-5%	-81%	-4%	89µM*
C[C@H](CO)N1C[C@H](C)[C@@H](CN(C)Cc2ccc(Cl)c(Cl)c2)OCCCC[C@H](C)Oc2ccc(NC(=O)CCC(F)(F)F)cc2C1=O	x	-8%	x	x	x	x
C1=Cc2ccccc2/C1=C\c1cccc(/C=C2\C=Cc3ccccc32)c1	20µM*	x	-1%	x	x	x
COc1ccc(N2C(S)=C(C#N)C(=O)NC23CCCCC3)cc1	16%[57.1 µM]	47%	-4%[57.1 µM]	18µM*	-5%	50µM*
